# Measured values published in PubChem BioAssay AID1211 (NMMLSC, 2008).
# Calls of active or inactive are those of the source. No rule for the calls is given here.
# Biological target: Estrogen receptor (Homo sapiens) (UniProt P03372)
# Assay: displacement of fluorescent estrogen from ERalpha – cell-based, Cos7 ERalpha-GFP, flow cytometry, primary screen (AID 1211);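 also: 0% = DMSO vehicle wells and 100% = no E2-Alexa633 signal left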
# Conditions: fluorescent ligand competition, at 10 µM, active compounds read high
# Chain of Estrogen receptor (Homo sapiens) (P03372 whole entry, looked up): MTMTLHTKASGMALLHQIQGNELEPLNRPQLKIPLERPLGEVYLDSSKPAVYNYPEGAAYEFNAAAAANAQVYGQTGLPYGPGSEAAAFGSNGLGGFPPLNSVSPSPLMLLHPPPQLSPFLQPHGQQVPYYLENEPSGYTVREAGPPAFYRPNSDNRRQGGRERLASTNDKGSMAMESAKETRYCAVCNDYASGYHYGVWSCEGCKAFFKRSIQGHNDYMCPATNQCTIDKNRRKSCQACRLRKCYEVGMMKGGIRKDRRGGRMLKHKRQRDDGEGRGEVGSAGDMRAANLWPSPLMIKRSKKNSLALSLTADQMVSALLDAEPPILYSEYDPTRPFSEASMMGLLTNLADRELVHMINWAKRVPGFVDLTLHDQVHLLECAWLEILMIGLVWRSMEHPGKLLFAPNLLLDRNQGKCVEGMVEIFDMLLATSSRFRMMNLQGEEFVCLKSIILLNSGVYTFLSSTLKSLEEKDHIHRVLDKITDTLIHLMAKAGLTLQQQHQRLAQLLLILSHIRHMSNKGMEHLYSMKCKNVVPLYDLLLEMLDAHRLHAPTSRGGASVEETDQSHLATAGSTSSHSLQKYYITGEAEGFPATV
row,SMILES,inhibition of ligand binding
1,Cc1nn(-c2ccccc2)c(C)c1NC(=O)Cc1cccs1,11% (inactive)
2,COc1ccc(N2Cc3cccc(C(=O)O)c3C2=O)cc1,26% (inactive)
3,CCCSC1=N/C(=C\C=C\c2ccco2)C(=O)S1,0% (inactive)
4,Cc1c(N=Cc2ccc(O)c(Br)c2)cccc1[N+](=O)[O-],0% (inactive)
5,CC(=O)Nc1ccc2[nH]c(C)cc(=O)c2c1,27% (inactive)
6,Nc1ccc(-n2cnc3cc([N+](=O)[O-])ccc32)cc1,41% (active)
7,NS(=O)(=O)c1ccc2c(c1)C1C=CCC1C(C1CC=CCC1)N2 (configuration not stated),69% (active)
8,C=CCn1c(COc2cccc(C)c2)nnc1SCC(=O)NC(=O)NCc1ccco1,9% (inactive)
9,O=C(Nc1ccc2oc(-c3ccc4ccccc4c3)nc2c1)c1cccs1,32% (inactive)
10,Cc1ccc(C(=O)CSC2=C(C#N)C(c3ccco3)CC(=O)N2)c(C)c1 (configuration not stated),49% (inactive)
11,COc1ccc(NC(=O)C(c2ccccc2)N(C)C(=O)c2ccc(=O)[nH]c2)cc1 (configuration not stated),49% (active)
12,O=C(O)C1CSC(c2coc3ccccc3c2=O)N1 (configuration not stated),6% (inactive)
13,COc1cc(C2CC(=O)c3c(ccc4ccccc34)N2)ccc1O (configuration not stated),0% (inactive)
14,COc1cc2c(cc1OC)C(Cc1ccc(O)cc1)N(C)CC2 (configuration not stated),0% (inactive)
15,O=C(Oc1ccc2c(c1)OCO2)c1cc2c(s1)CCC2,32% (inactive)
16,Cc1ccc(-n2c(SCC(=O)NNC(=S)Nc3ccccc3)nc3ccccc3c2=O)cc1,37% (inactive)
17,COc1ccc(-c2cn3c(C)c(C(=O)Nc4ccncc4)sc3n2)cc1,28% (inactive)
